We go through 5 compounds from PubChem BioAssay (EPA / NIEHS).

Records with an inconclusive call do not appear. Calls of active or inactive are those of the source. The calls were made as follows: active = hit-call score of the fitted dose curve at least 0.9, where 1 is the maximum; inconclusive = response in the unintended direction; inactive = score below 0.9.

The target of assay [1] is human Caspase 10 (CASP10), CASP10 (gene 843) (UniProt Q92851). The assay can be described thus: NVS_ENZ_hCASP10: NovaScreen (NVS) Enzymatic Assay for human Caspase 10 (CASP10) (AID 2283133). On the procedure: (§1) NVS_ENZ_hCASP10 is a biochemical, single-readout assay that uses extracted gene-proteins from E. coli in a cell-free assay. Measurements were taken 1 hour after chemical dosing in a 96-well plate.NVS_ENZ_hCASP10 is one of one assay component(s) measured or calculated from the NVS_ENZ_hCASP10 assay. It is designed to make measurements of enzyme activity, a form of enzyme reporter, as detected with fluorescence intensity signals by Fluorescence technology.Data from the assay component NVS_ENZ_hCASP10 was analyzed into 1 assay endpoint. This assay endpoint, NVS_ENZ_hCASP10, was analyzed in the positive analysis fitting direction relative to DMSO as the negative control and baseline of activity. Using a type of enzyme reporter, loss-of-signal activity can be used to understand changes in the enzymatic activity as they relate to the gene CASP10. Furthermore, this assay endpoint can be referred to as a primary readout, because this assay has produced multiple assay endpoints where this one serves a enzymatic activity function. To generalize the intended target to other relatable targets, this assay endpoint is annotated to the protease intended target family, where the subfamily is cysteine protease. […]
Sequence of human Caspase 10 (CASP10), CASP10 (gene 843) (Q92851 whole entry, looked up): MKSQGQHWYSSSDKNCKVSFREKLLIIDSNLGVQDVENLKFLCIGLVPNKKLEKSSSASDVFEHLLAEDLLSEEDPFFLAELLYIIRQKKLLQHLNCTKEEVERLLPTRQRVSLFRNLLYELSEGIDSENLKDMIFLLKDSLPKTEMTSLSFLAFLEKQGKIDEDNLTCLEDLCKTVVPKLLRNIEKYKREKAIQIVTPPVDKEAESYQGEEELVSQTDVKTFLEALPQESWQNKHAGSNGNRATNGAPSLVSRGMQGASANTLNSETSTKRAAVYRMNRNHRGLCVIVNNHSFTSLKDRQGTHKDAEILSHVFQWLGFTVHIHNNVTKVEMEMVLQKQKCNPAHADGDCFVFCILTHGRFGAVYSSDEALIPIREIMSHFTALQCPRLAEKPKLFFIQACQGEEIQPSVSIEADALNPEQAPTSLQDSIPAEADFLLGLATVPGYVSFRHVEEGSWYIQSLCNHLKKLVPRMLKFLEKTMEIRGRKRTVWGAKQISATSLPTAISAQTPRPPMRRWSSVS

Assay [2] deals with human Caspase 5 (CASP5), CASP5 (gene 838) (UniProt P51878). As to the kind of experiment: NVS_ENZ_hCASP5: NovaScreen (NVS) Enzymatic Assay for human Caspase 5 (CASP5) (AID 2283137). On the procedure:
as §1, with “NVS_ENZ_hCASP5” for “NVS_ENZ_hCASP10”, “2 hours” for “1 hour”, “plate.NVS_ENZ_hCASP5” for “plate.NVS_ENZ_hCASP10”, “NVS_ENZ_hCASP5,” for “NVS_ENZ_hCASP10,”, “CASP5.” for “CASP10.”

For the next assay, the target named is Caspase-3 (Homo sapiens) (UniProt P42574). As to the kind of experiment: NVS_ENZ_hCASP3: NovaScreen (NVS) Enzymatic Assay for human Caspase 3 (CASP3) (AID 2283139). A digest of the protocol: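 Single-concentration screening at 25 uM in duplicate, with concentration-response follow-up to a 50 uM maximum for chemicals passing the threshold. Caspase-3 (human, E. coli-expressed) activity was read as substrate fluorescence after 1 h, with loss of signal relative to DMSO.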
Sequence of Caspase-3 (Homo sapiens) (P42574 whole entry, looked up): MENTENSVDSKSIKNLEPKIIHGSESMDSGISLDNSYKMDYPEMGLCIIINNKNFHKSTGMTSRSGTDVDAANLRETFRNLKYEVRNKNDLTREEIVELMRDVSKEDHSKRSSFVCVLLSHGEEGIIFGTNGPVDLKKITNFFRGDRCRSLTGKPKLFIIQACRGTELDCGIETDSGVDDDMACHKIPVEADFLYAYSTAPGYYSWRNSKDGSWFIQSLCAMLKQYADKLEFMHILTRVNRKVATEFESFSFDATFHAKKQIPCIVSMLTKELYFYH

Assay [3] has as its target human Aurora Kinase A - serine/threonine-protein Kinase 6 (AurA), AURKA (gene 6790) (UniProt O14965). As to the kind of experiment: NVS_ENZ_hAurA: NovaScreen (NVS) Enzymatic Assay for human Aurora Kinase A - serine/threonine-protein Kinase 6 (AurA) (AID 2283142). The method in brief:
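Recombinant human AurA activity read by fluorescence after mobility-shift separation of product from substrate; 1 hour incubation. Chemicals first run in duplicate at 25 uM, then concentration series to 50 uM if over threshold; fitted relative to DMSO.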

Sequence of human Caspase 5 (CASP5), CASP5 (gene 838) (P51878 whole entry, looked up): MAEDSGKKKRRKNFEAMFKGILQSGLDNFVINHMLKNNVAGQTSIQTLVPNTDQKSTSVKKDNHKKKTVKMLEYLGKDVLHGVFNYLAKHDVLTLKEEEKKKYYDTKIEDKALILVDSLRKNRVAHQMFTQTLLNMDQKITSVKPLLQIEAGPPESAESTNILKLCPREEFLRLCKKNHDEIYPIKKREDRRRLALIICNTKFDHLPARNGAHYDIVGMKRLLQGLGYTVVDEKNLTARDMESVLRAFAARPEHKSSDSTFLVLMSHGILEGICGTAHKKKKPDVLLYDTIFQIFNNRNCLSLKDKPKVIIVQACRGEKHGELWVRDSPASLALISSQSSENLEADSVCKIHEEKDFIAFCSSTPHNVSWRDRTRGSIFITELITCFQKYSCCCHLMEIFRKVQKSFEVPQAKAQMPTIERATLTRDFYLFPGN
Sequence of human Aurora Kinase A - serine/threonine-protein Kinase 6 (AurA), AURKA (gene 6790) (O14965 whole entry, looked up): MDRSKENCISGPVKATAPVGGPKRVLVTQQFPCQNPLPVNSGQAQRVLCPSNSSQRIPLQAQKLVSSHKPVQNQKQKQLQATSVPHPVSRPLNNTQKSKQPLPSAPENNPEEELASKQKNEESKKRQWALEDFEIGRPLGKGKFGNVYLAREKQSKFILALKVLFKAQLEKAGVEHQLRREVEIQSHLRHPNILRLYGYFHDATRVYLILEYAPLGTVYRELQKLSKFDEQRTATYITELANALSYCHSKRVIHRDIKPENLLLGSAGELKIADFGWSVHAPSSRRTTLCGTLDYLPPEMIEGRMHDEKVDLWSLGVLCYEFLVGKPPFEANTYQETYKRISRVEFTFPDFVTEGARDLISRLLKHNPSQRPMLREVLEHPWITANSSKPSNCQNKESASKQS

With `COC(=O)N(C(=O)N1CO[C@@]2(C(=O)OC)Cc3cc(Cl)ccc3C2=N1)c1ccc(OC(F)(F)F)cc1`, in assay [1], the compound was called inactive.
In the case of `Nc1c(Cl)c(Cl)nc(C(=O)O)c1Cl`, the half-maximal activity concentration (AC50) in assay [1] was 10.5 µM (active). For the same compound, the compound was classed as inactive in assay [2].
For `O=c1n(Cl)c(=O)n(Cl)c(=O)n1Cl`, in assay [2], the compound was called inactive.
For the compound `CCOc1nc(C(Cl)(Cl)Cl)ns1`, the result with Caspase-3 (Homo sapiens) was inactive.
Consider `CCCC(=NOCC)C1=C(O)CC(CC(C)SCC)CC1=O` (stereo unspecified), for which the call in assay [3] was inactive.
